Experimental data reported in PubChem BioAssay AID1159580 (chemical genetic matrix, 2015).
Several values for one entry are separate records, joined by “and”; a condition that tells them apart may be missing. Equal values may be shown once. In all, about 5,500 compounds went through this assay and about 2,000 (36%) were called active. Roughly 18% stayed inconclusive and do not appear here. Rule as the data show it: active = normalized growth mostly below about 0.91 (no sharp cut-off); inconclusive = no clear call, values can overlap the other calls; inactive = mostly above about 0.92. The list shows a part of the results.

Assay: chemical genetic growth profiling, strain panel (AID 1159580);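 also: tested at 20 µM; growth read once vehicle control cultures reached saturation at 30 °C; 1 = growth at the plate median or of vehicle wells; lower values mean less growth of the strain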
Settings: S. cerevisiae deletion strains, growth OD

Measured: normalized growth

COC(=O)[C@@H]1C(O)CC[C@H]2CN3CCc4c([nH]c5ccccc45)[C@@H]3C[C@@H]21 (some centres not stated)
inactive: locus YAL013W, strain DEP1, hits give low values 0.998 | locus YAL021C, strain ccr4, hits give low values 1.01 | locus YAL026C, strain drs2, hits give low values 1.01 | locus YAL030W, strain snc1, hits give low values 1.01 | locus YBL061C, strain skt5, hits give low values 1.01 | locus YBR009C, strain hhf1, hits give low values 0.998 | locus YBR021W, strain FUR4, hits give low values 1.01 | locus YBR023C, strain chs3, hits give low values 1.02 | locus YBR171W, strain sec66, hits give low values 1.02 | locus YBR229C, strain ROT2, hits give low values 0.99 | locus YBR231C, strain swc5, hits give low values 0.999 | locus YBR279W, strain paf1, hits give low values 1.02 | locus YCL011C, strain gbp2, hits give low values 1.01 | locus YCL016C, strain dcc1, hits give low values 1.02 | locus YCL029C, strain bik1, hits give low values 0.993 | locus YCL061C, strain MRC1, hits give low values 1.01 | locus YCL069W, strain vba3, hits give low values 1.01 | locus YCR088W, strain abp1, hits give low values 1.01 | locus YDL005C, strain med2, hits give low values 1.01 | locus YDL035C, strain GPR1, hits give low values 0.994 | locus YDL040C, strain nat1, hits give low values 1.01 | locus YDL074C, strain BRE1, hits give low values 1.01 | locus YDL101C, strain DUN1, hits give low values 0.99 | locus YDL134C, strain PPH21, hits give low values 0.996 | locus YDL185W, strain tfp1, hits give low values 0.971 | locus YDL192W, strain arf1, hits give low values 0.983 | locus YDR001C, strain nth1, hits give low values 1.02 | locus YDR069C, strain doa4, hits give low values 0.999 | locus YDR101C, strain arx1, hits give low values 1 | locus YDR137W, strain rgp1, hits give low values 1.02 | locus YDR150W, strain NUM1, hits give low values 0.973 | locus YDR159W, strain sac3, hits give low values 0.996 | locus YDR162C, strain NBP2, hits give low values 1.02 | locus YDR195W, strain ref2 1.02 | locus YDR297W, strain sur2, hits give low values 1.03 | locus YDR318W, strain mcm21, hits give low values 0.981 | locus YDR334W, strain swr1, hits give low values 1.02 | locus YDR335W, strain msn5, hits give low values 1.02 | locus YDR388W, hits give low values 0.999 | locus YDR392W, strain spt3, hits give low values 0.92 | locus YDR502C, strain sam2, hits give low values 1.01 | locus YEL003W, strain gim4, hits give low values 1.02 | locus YEL037C, strain rad23, hits give low values 1.03 | locus YEL061C, strain CIN8 (second series), hits give low values 1.02 | locus YEL061C, strain CIN8, hits give low values 0.998 | locus YER015W, strain faa2, hits give low values 1.01 | locus YER016W, strain bim1, hits give low values 1.02 | locus YER110C, hits give low values 0.982 | locus YER111C, strain swi4, hits give low values 1.01 | locus YER155C, strain BEM2 (second series), hits give low values 1.01 | locus YER155C, strain BEM2, hits give low values 0.992 | locus YER167W, strain BCK2, hits give low values 0.979 | locus YFR010W, strain ubp6, hits give low values 1.01 | locus YGL078C, strain dbp3, hits give low values 0.982 | locus YGL086W, strain mad1, hits give low values 0.955 | locus YGL167C, strain pmr1, hits give low values 1.01 | locus YGL173C, strain kem1, hits give low values 1 | locus YGL227W, strain vid30, hits give low values 1.02 | locus YGL240W, strain doc1, hits give low values 0.992 | locus YGL248W, strain PDE1, hits give low values 0.982 | locus YGL253W, strain hxk2, hits give low values 1.02 | locus YGR078C, strain PAC10, hits give low values 1 | locus YGR135W, strain pre9, hits give low values 1.01 | locus YGR229C, strain SMI1, hits give low values 1.03 | locus YGR252W, strain gcn5, hits give low values 1.01 | locus YHR013C, strain ard1, hits give low values 1.02 | locus YHR027C, strain rpn1, hits give low values 1.02 | locus YHR030C, strain SLT2, hits give low values 0.991 and 1.02 | locus YHR079C, strain IRE1 (second series), hits give low values 1.01 | locus YHR079C, strain IRE1, hits give low values 1.02 | locus YHR094C, strain hxt1, hits give low values 0.974 | locus YHR129C, strain ARP1, hits give low values 0.998 | locus YHR142W, strain chs7, hits give low values 1.02 | locus YHR200W, strain rpn10, hits give low values 0.988 | locus YIL066C, strain RNR3, hits give low values 0.984 | locus YIL073C, strain SPO22, hits give low values 0.915 | locus YIL125W, strain kgd1, hits give low values 0.981 | locus YIR030C, strain dcg1, hits give low values 0.994 | locus YJL092W, strain hpr5, hits give low values 1.01 | locus YJL095W, strain BCK1 (second series), hits give low values 1 | locus YJL095W, strain BCK1, hits give low values 1.03 and 1.02 | locus YJL115W, strain asf1, hits give low values 1.02 | locus YJL129C, strain trk1, hits give low values 1.03 | locus YJL134W, strain LCB3, hits give low values 0.985 | locus YJL154C, strain vps35, hits give low values 1.02 | locus YJL164C, strain tpk1, hits give low values 0.999 | locus YJL166W, strain qcr8, hits give low values 1.01 | locus YJL168C, strain set2, hits give low values 1 | locus YJL187C, strain SWE1 (second series), hits give low values 0.995 | locus YJL187C, strain SWE1, hits give low values 1.01 | locus YJR043C, strain POL32, hits give low values 0.998 | locus YJR066W, strain TOR1, hits give low values 0.954
